Here are results for 97 compounds from PubChem BioAssay AID1486 (The Scripps Research Institute Molecular Screening Center, 2009).

The campaign covered roughly 220,000 compounds. About 2,400 (1.1%) were called active. The entries come from a sample that favours actives as a whole. Unmarked numbers belong to inactive results.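 The calls were made as follows: active = inhibition above a per-campaign cutoff, the mean inhibition of all tested compounds plus 3 SD (cut at about 27% in these data); inactive = the rest.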

A short description of the assay: growth loss in parental Ba/F3 cells – cell-based, murine pro-B, CellTiter-Glo luminescence, counter-screen for JAK2V617F inhibitor project (AID 1486).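 Also: 0% = DMSO wells and 100% = JAK Inhibitor I control wells.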 Particulars: Ba/F3 parental viability, CellTiter-Glo ATP luminescence; at 5.6 µM; hits give high values.
The inhibition is the relative decrease from the control value, in per cent. As for `O=C(C[n+]1cc(-c2ccc(Cl)c(Cl)c2)n2c1CCC2)c1cccs1`, the inhibition was 10.5%. With `CSc1ccc(C#N)cc1NC(=O)c1ccc(Cl)cc1`, the inhibition is 1.1%. Next, `Cc1ccc(NC(=O)Cn2nc(C)c3ccccc3c2=O)c(C)c1`: 4.31%; `COc1ccc(-c2cc(C(F)(F)F)nc(SCC(=O)Nc3ccc4c(c3)OCO4)n2)cc1OC`: 6.51%. `Cc1cc(C)cc(OCC(=O)NNC(=O)CCN2C(=O)c3ccccc3C2=O)c1`: the inhibition is 5.47%. Next, `COc1ccc(C(=O)Nc2ccc(F)cc2F)cc1`: -0.96%; `C[C@@H]1C[C@@H]2O[C@H]2/C=C\C=C\C(=O)Cc2c(Cl)c(O)cc(O)c2C(=O)O1`: 104% (active); `CN(C)c1cc[n+](Cc2ccccc2)cc1`: 66.3% (active). As for `Nc1ccc(C(=O)OCC(=O)NC2CCS(=O)(=O)C2)cc1[N+](=O)[O-]` (configuration not stated), the figure is -1.89%; as for `Cc1ccc(S(=O)(=O)N2CCCC2C(=O)OCc2nc3sc(C)c(C)c3c(=O)[nH]2)cc1` (configuration not stated), 3.55%. `CN(CC(=O)Nc1cccc(F)c1)CC(=O)Nc1cccc([N+](=O)[O-])c1`: the inhibition is 3.37%.

On to `COc1ccccc1-c1nc(C#N)c(N2CCC(C(N)=O)CC2)o1`, for which the inhibition is 1.59%.

For the compound `O=C(O)CCC(=O)Nc1nc2ccc([N+](=O)[O-])cc2s1`, the inhibition was 3.87%. On to `CN(CC(=O)NC1CCCC1)S(=O)(=O)c1cnc[nH]1`, for which the inhibition is -0.47%. Consider `COc1ccc2nc(/N=C(\N)NC(=O)Nc3ccccc3)nc(C)c2c1`, for which the inhibition is 31.6% (active). With `CN(C(=O)COc1ncnc2c1cnn2-c1ccccc1)C1CCCCC1`, the inhibition was -1.06%. Next, `CCc1ccc(Oc2nc([N+](=O)[O-])nn2C)cc1`: -0.05%; `S=c1ccc2ccccc2[nH]1`: 2.2%; `CCCn1c(SCC(=O)Nc2ccc(C)c(S(=O)(=O)N3CCOCC3)c2)n[nH]c1=O`: 4.59%. Next, `CS(=O)(=O)Nc1cccc(-c2cn3ccccc3n2)c1`: 7.16%. Next, `CCCOc1ccccc1C1CC(=O)Nc2cc3c(cc21)OCO3` (configuration not stated): 71.8% (active); `O=C(COC(=O)CCCNC(=O)c1ccc(Cl)cc1)Nc1cc(Cl)ccc1Cl`: 2.29%; `CN1CCc2nc(SC(C(=O)O)c3ccccc3)c(C#N)c(-c3cccs3)c2C1` (configuration not stated): -0.18%. On to `O=C(CCCn1c(SCC(=O)c2ccc(F)cc2)nc2ccccc2c1=O)NCc1ccco1`, for which the inhibition was 4.54%. Next, `Cc1ccc(CN(C)CC(=O)Nc2cccc([N+](=O)[O-])c2)o1`: 1.42%; `Cc1ccc(/C=C/C(=O)O)cc1S(=O)(=O)N1CCC(Cc2ccccc2)CC1`: -3.54%; `Cc1ccc(-c2nn(-c3cccc(F)c3)cc2CNCCc2ccncc2)o1`: 43% (active). As for `CCOn1c(SC(C)C)nc2ccccc2c1=O`, the figure is 3.34%. Turning to `CC(NC(=S)Nc1ccccc1)C(c1cccs1)N1CCOCC1` (configuration not stated), the inhibition is -4.02%.

Regarding `CCOC(=O)C1=C(c2ccc(OC)cc2)C(=O)c2ccccc2C1=O`, the inhibition is 29.1% (active). For `Brc1ccc(-c2nn[nH]n2)cc1`, the inhibition was 0.72%. As to `COC(=O)Nc1ccc(S(=O)(=O)N2CCN(CCN3C(=O)C4C5C=CC(C5)C4C3=O)CC2)cc1` (configuration not stated), the inhibition is 5.02%. As for `CC1CCCN(S(=O)(=O)c2ccc(C(=O)Nc3nnc(-c4ccncc4)o3)cc2)C1` (configuration not stated), the figure is 6.63%; as for `Cc1nnc(N/N=C/c2ccccn2)[nH]c1=O`, 1.19%. As for `C=CCOC(=O)C1=C(C)NC(SCC(=O)OCC)=C(C#N)C1c1ccc(C)cc1` (configuration not stated), the figure is 1.41%; as for `COc1ccc(C(=O)Nc2nc(-c3ccc(OC)cc3)c(-c3ccc([N+](=O)[O-])cc3)s2)cc1`, 61.3% (active); as for `CC(C)(C)SCCNC(=O)c1cccc([N+](=O)[O-])c1`, 5.58%. As for `CCOC(=O)N1CCN(C(=O)C2CCN(Cc3ccc(OC)cc3OC)CC2)CC1`, the inhibition was 3.57%.

For `COC(=O)c1ccc(Cc2ccccc2)o1`, the inhibition is 1.87%. As for `CC(=O)NC(=S)Nc1ccc(NC(=S)NC(=O)c2ccc([N+](=O)[O-])cc2)cc1`, the figure is -2.36%; as for `CCn1c2ccccc2c2cc(NC(=O)Nc3ccc([N+](=O)[O-])cc3C)ccc21`, -1.24%; as for `Cn1c(=O)c2c(nc(NCCc3ccccc3)n2Cc2ccccc2)n(C)c1=O`, 6.77%. Next, `Cc1ccc(CNC(=O)C2CC(c3ccccc3[N+](=O)[O-])=NO2)o1` (configuration not stated): 0.33%. Regarding `O=C(O)CCCC(=O)Nc1ccc(Oc2cccc(C(F)(F)F)c2)nc1`, the inhibition is -1.72%. Next, `COc1cc(NS(=O)(=O)c2ccc(NC(C)=O)cc2)cc(OC)c1`: 6.53%; `CC(C)(C)c1ccc(Oc2ccc(N)cc2)cc1`: 36.8% (active). Consider `CCO/C=C1\C(=O)N(c2ccc(OCC)cc2)C(=O)c2ccccc21`, for which the inhibition is 0.91%.

In the case of `COc1cc(OC)cc(C(=O)NC2CCN(C(=O)N3c4ccccc4Sc4ccccc43)CC2)c1`, the inhibition was 6.78%. As for `CCOC(=O)C1=C(N)N2C(=O)C(C)SC2=C(C(=O)OCC)C1c1cc(OC)c(OC)c(OC)c1` (configuration not stated), the figure is 66% (active); as for `O=C(Nc1nc2ccc([N+](=O)[O-])cc2s1)c1ccncc1`, -4.75%; as for `Cc1csc(NC(=O)c2ccc(-c3ccc(Cl)cc3Cl)o2)n1`, 5.38%. For `COc1ccc(Nc2cc(=O)n(-c3ccccc3)c3c2c(=O)n(C)c(=O)n3C)cc1`, the inhibition is 4.99%. As for `O=C(/C=C/c1ccc(OCc2c(F)cccc2Cl)cc1)N1CCOCC1`, the figure is 67.9% (active); as for `O=C(N/N=C/c1coc2ccccc2c1=O)c1cc2ccccc2o1`, 4.3%. Next, `Cc1cc(NCc2cccnc2)no1`: 1.06%; `COCCCNC(=O)Cn1cc(/C=C(\C#N)C(=O)N2CCN(c3ccccc3)CC2)c2ccccc21`: 2.71%. Next, `C/C(CC(=O)NC(C)c1ccccc1)=N\NC(N)=S` (configuration not stated): -3.5%. Turning to `COc1cccc(C(O)Cc2nc3ccccc3n2C)c1OC` (configuration not stated), the inhibition is 0.12%. As for `CCN(CC)c1ccc(/C=N/NC(=O)c2cnccn2)c(O)c1`, the figure is 34.4% (active); as for `Cc1cc(NC(=O)CN2C(=O)NC(C)(CCc3ccccc3)C2=O)no1` (configuration not stated), -0.49%. Next, `Cc1cc(=O)[nH]c(SCC(=O)Nc2ccc(Br)cc2)n1`: -7.26%; `CCOC(=O)C1CCN(c2ncnc3c2oc2ccc(Br)cc23)CC1`: 6.89%; `CC12CCC(C(=O)N(NC(=O)c3ccccc3O)C1=O)C2(C)C` (configuration not stated): 8.25%. As for `CCN(CC)c1ccc(/C=N/Nc2nc(C)cc(C)n2)c(O)c1`, the figure is 3.74%; as for `O=c1[nH]cnc2c1c(-c1ccccc1)cn2-c1ccc(F)cc1`, 5.71%. Take `C=CCNc1scc(-c2ccccc2)[n+]1CC=C`: the inhibition was 1.05%. Turning to `COCc1cc(=O)oc2cc(NS(=O)(=O)c3ccc(C)cc3)ccc12`, the inhibition was -1.36%. Next, `O=C(/C=C/Sc1ncn[nH]1)c1ccc(Cl)cc1`: 59.2% (active). `COc1ccc(CC(NC(C)=O)C(=O)NC2CCN(C(=O)C3CC3)CC2)cc1OC` (configuration not stated): the inhibition is -2.26%. As for `CCCCCCCC(=O)OC(CN1CCCCCC1)CN1CCCC1=O` (configuration not stated), the figure is 2.21%; as for `CCOC(=O)c1ccc(NC(=O)Cn2cnc3cc(C)c(C)cc32)cc1`, 58.4% (active). For `O=C(COC(=O)CCc1nc2ccccc2c(=O)[nH]1)Nc1ccc(N2CCOCC2)cc1`, the inhibition was -2.42%. Next, `CCOc1ccc(OCc2cccc(C(=O)N(CC)CC)c2)cc1`: 1.21%; `COc1ccc(-n2cc(CNC3CCOCC3)c(-c3cccc(F)c3)n2)cc1`: 5.7%.

For `COc1ccc(Cl)cc1NC(=O)C(C)N1CCc2ccccc21` (configuration not stated), the inhibition was 4.67%.

For `Cc1ccc(C2CC(=O)NC(SCC(=O)OCc3ccccc3)=C2C#N)o1` (configuration not stated), the inhibition is 2.62%. As for `C=CC[n+]1c(-c2ccc(C)cc2)csc1NNC(=O)Nc1ccccc1`, the figure is 57.4% (active); as for `CCN(C(=O)COC(=O)c1c(NC(C)=O)sc(C)c1C)C1CCS(=O)(=O)C1` (configuration not stated), 8.25%; as for `Cc1cc(O)ccc1NC1=CC(=O)CC(C)(C)C1`, 6.24%. For the compound `CS(=O)(=O)c1ccc2nnn(OCC(=O)Nc3cccc(C#N)c3)c2c1`, the inhibition was -2.77%. As for `CCCOC(=O)c1[nH]c2c(c1C)C(=O)CC(c1cc(OC)c(OC)c(OC)c1)C2` (configuration not stated), the figure is 41.3% (active); as for `COc1ccc(N2C(=O)CNC2=S)cc1`, 2.23%; as for `CC1=C(C)CC(C(=O)NNC(=O)c2csc3c2CCC(C(C)(C)C)C3)C(C(=O)O)C1` (configuration not stated), 4.65%. As for `Cc1cc(C)cc(OCC(=O)Nc2ccc(S(=O)(=O)Nc3ccccn3)cc2)c1`, the figure is -1.55%.

With `Cc1ccc(-n2c(C)cc(/C=N/Nc3ccc([N+](=O)[O-])cn3)c2C)c(C)c1`, the inhibition was 50.2% (active).

With `Cc1csc(NC(=O)NC2(C(F)(F)F)Oc3ccccc3O2)n1`, the inhibition is 13.6%.

As for `CCN1/C(=C/c2ccc3ccc(C)cc3[n+]2CC)Sc2ccccc21`, the inhibition is 87.6% (active).

Turning to `Cc1ccc(/C=N/NC(=O)CN2CCN(Cc3ccccc3)CC2)s1`, the inhibition is 0.65%. Turning to `CCc1[nH]nc(C(=O)N2CCCC(CNS(=O)(=O)c3cccs3)C2)c1C` (configuration not stated), the inhibition was 6.5%. In the case of `Cc1ccc(F)cc1NC(=O)Cc1nn(C)c(=O)c2ccccc12`, the inhibition is 37.3% (active). Next, `C[C@@H](C(=O)N1CCNCC1)n1cc(CCC(=O)O)nn1`: -3.7%; `CC1CCCCN1S(=O)(=O)c1ccc(C(=O)Nc2nnc(-c3cccs3)o2)cc1` (configuration not stated): 34.1% (active); `CCCC(=O)Nc1nc2ccc(NC(=O)c3cccnc3)cc2s1`: 6.39%. As for `Cc1nnc(CN(C)Cc2cn[nH]c2-c2ccc(-c3ccccc3)cc2)o1`, the figure is 3.87%; as for `COc1ccc(Cn2c(=O)cc(C)[nH]c2=S)cc1`, 9.89%. Next, `CN(C)c1ccc(/C=N/N(Cc2ccccc2)c2ccccc2)cc1`: 8.22%.

Consider `CNC(=O)COc1ccc(S(=O)(=O)Nc2ccccc2)cc1`, for which the inhibition is 0.46%.
